According to PMC5540273 (PLoS ONE, 2017):
Where “and” joins values, the source holds several entries; their conditions need not be identical. Identical values can stand only once. Like-named read-outs stand apart in the source and are kept apart here.

Tests used:
JNK1 = system: T1, JNK1; conditions: concentration: 1 μM, replicates: in singlicate, n = 1
T1 construct: gene MAPK8

JNK2 = system: T2, JNK2; conditions: concentration: 1 μM, replicates: in singlicate, n = 1
T2 construct: gene MAPK9

JNK3 = system: T3, JNK3; conditions: concentration: 1 μM, replicates: in singlicate, n = 1
T3 construct: gene MAPK10

KIT-autoinhibited = conditions: concentration: 1 μM, replicates: in singlicate, n = 1
KIT = conditions: concentration: 1 μM, replicates: in singlicate, n = 1
LATS1 = conditions: concentration: 1 μM, replicates: in singlicate, n = 1
LATS2 = conditions: concentration: 1 μM, replicates: in singlicate, n = 1
LCK = conditions: concentration: 1 μM, replicates: in singlicate, n = 1
LIMK1 = conditions: concentration: 1 μM, replicates: in singlicate; n = 1
LIMK2 = conditions: concentration: 1 μM, replicates: in singlicate, n = 1
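Note: KINOMEscan kinase panel screen.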

SMILES	%Inh (JNK1) [%]	%Inh (JNK2) [%]	%Inh (JNK3) [%]	%Inh (KIT-autoinhibited) [%]	%Inh (KIT) [%]	%Inh (LATS1) [%]	%Inh (LATS2) [%]	%Inh (LCK) [%]	%Inh (LIMK1) [%]	%Inh (LIMK2) [%]	%Inh (JNK1; 1 µM)	%Inh (JNK2; 1 µM)	%Inh (JNK3; 1 µM)	%Inh (KIT-autoinhibited; 1 µM)	%Inh (KIT; 1 µM)	%Inh (LATS1; 1 µM)	%Inh (LATS2; 1 µM)	%Inh (LCK; 1 µM)	%Inh (LIMK2; 1 µM)
Clc1ccc(-c2cc(-c3c[nH]nc3-c3ccccn3)ccn2)cc1 [GW681251]	35	30	33	0	54	0	0	13	0	0	–	–	–	–	–	–	–	–	–
NC(=O)c1sc(-n2cnc3ccccc32)cc1OCc1ccccc1F [GSK1024306]	3	28	14	0	0	0	0	9	0	20	–	–	–	–	–	–	–	–	–
CC(C)(C)OC(=O)NC1CCCN(c2cc(-c3ccc4c(N)n[nH]c4c3)nc(N)n2)C1 (stereo not drawn) [GSK2286096]	34	21	7	0	8	11	0	0	6	0	–	–	–	–	–	–	–	–	–
Cl.Cl.c1ccc(-c2cc3ccncc3cc2OC2CCNCC2)cc1 [GSK1122999]	14	15	0	0	18	33	50	38	18	34	–	–	–	–	–	–	–	–	–
Nc1nc(-c2ccc3c(N)n[nH]c3c2)cc(N2CCCCC2)n1 [GSK2228768]	5	11	0	0	5	0	0	3	0	0	–	–	–	–	–	–	–	–	–
CC(C)N1CCC(n2cnc(-c3ccc(F)cc3)c2-c2ccnc(N)n2)CC1 [SB-223132]	23	12	0	0	0	0	0	14	0	9	–	–	–	–	–	–	–	–	–
FC(F)(F)c1cc(Nc2nccc(-c3c(-c4ccc(Cl)cc4)nn4ncccc34)n2)ccc1Cl [GW829351]	8	58	65	1	38	0	0	0	0	0	–	–	–	–	–	–	–	–	–
COc1ccc(Nc2nccc(N3CCC(NC(=O)Nc4ccc5c(c4)OCO5)C3)n2)cc1 (stereo not drawn) [GSK1379745]	18	20	20	0	48	0	0	24	0	26	–	–	–	–	–	–	–	–	–
COc1cc2c(Nc3cccc(NC(=O)c4ccccc4)c3)ncnc2cc1OCCCN1CCOCC1 [GSK223810]	34	58	31	0	93.4	0	0	84	13	7	–	–	–	–	–	–	–	–	–
CN1CCC(n2cnc(-c3ccc(F)cc3)c2-c2ccnc(NC3CCNCC3)n2)CC1 [SB-229482]	71	96	92.4	0	25	0	8	0	0	30	–	–	–	–	–	–	–	–	–
Cl.O=S(=O)(c1cccc(F)c1)c1ccc(Nc2ncnc3cc(Br)sc23)cc1Cl [GSK306886]	0	7	4	0	34	0	0	15	33	3	–	–	–	–	–	–	–	–	–
O=C(CCO)NCCn1ccc2ncnc(Nc3ccc(Oc4cccc(C(F)(F)F)c4)c(Cl)c3)c21	8	0	1	0	0	5	2	26	0	0	–	–	–	–	–	–	–	–	–
Fc1cccc(COc2ccc(Nc3ncnc4sc(-c5ccc[nH]5)cc34)cc2Cl)c1 [GW707818]	1	15	0	0	16	9	0	8	9	17	–	–	–	–	–	–	–	–	–
O=C(Nc1ccccc1F)NC1CCN(c2ccnc(Nc3ccc(F)cc3)n2)C1 (stereo not drawn) [GSK1379722]	29	31	23	0	5	0	0	14	10	0	–	–	–	–	–	–	–	–	–
Clc1cc(Nc2ncnc3cc[nH]c23)ccc1OCc1ccccn1	31	40	53	11	38	14	29	7	0	0	–	–	–	–	–	–	–	–	–
CCc1nc(-c2cccc(N(C)S(=O)(=O)c3ccccc3)c2)c(-c2ccnc(Nc3ccc(N4CCN(C(C)=O)CC4)nc3)n2)s1 [GSK1645895]	23	30	22	8	19	0	20	44	31	0	–	–	–	–	–	–	–	–	–
Nc1nc(-c2ccc3c(N)n[nH]c3c2)cc(N2CCC[C@@H](C(=O)Nc3ccccc3)C2)n1.O=C(O)C(F)(F)F.O=C(O)C(F)(F)F [GSK2288359]	0	0	0	4	25	0	16	0	10	7	–	–	–	–	–	–	–	–	–
Fc1cccc(COc2ccc(Nc3ncnc4cc[nH]c34)cc2Cl)c1	33	17	46	6	24	26	25	25	22	17	–	–	–	–	–	–	–	–	–
COc1ccc(-c2nc3n(c2-c2ccncc2)CCC3)cc1 [SKF-104493]	–	–	–	–	–	–	–	–	0	–	46% and 22%	37% and 50%	47% and 65%	0% and 19%	0% and 25%	0% and 19%	16% and 12%	26% and 23%	0% and 3%
COc1ccc(NC(=O)Nc2ccc(C)c(-c3ccc(C(=O)Nc4ccncc4)cc3)c2)cc1 [GSK1398475]	5	4	0	0	100	0	6	47	0	22	–	–	–	–	–	–	–	–	–
O=c1cc(N2CCOCC2)nc2n(Cc3cccc(Cl)c3)ccn12 [GSK2296823]	21	12	7	4	11	0	46	17	15	0	–	–	–	–	–	–	–	–	–
Fc1cccc(COc2ccc(Nc3ncnc4nn5ccccc5c34)cc2Cl)c1 [GW689066]	11	10	0	0	0	0	0	5	0	0	–	–	–	–	–	–	–	–	–
CS(=O)(=O)CCNCc1nc(-c2ccc3ncnc(Nc4ccc(OCc5cccc(F)c5)c(Cl)c4)c3c2)cs1.Cl [GW583340]	0	0	0	0	7	0	9	5	0	3	–	–	–	–	–	–	–	–	–
Cl.Cn1ccc(-c2cccc(Nc3ccnc4cc(-c5nccs5)ccc34)c2)n1 [GW525701]	12	13	2	0	33	0	0	3	0	0	–	–	–	–	–	–	–	–	–
Cc1ccc(NC(=O)c2cccc(C#N)c2)cc1-c1ccc(C(=O)Nc2ccncc2)cc1 [GSK1398463]	25	16	17	13	100	19	0	83	28	14	–	–	–	–	–	–	–	–	–
Nc1nc(-c2cccnc2)c(-c2ccnc3ccccc23)s1 [GW684083]	23	29	11	0	23	0	26	17	0	0	–	–	–	–	–	–	–	–	–
CSc1ccc(NC2=C(c3ccccc3Cl)C(=O)NC2=O)cc1 [SB-342411]	1	1	0	0	25	5	23	18	0	7	–	–	–	–	–	–	–	–	–
CCc1nc(-c2cccc(C)c2)c(-c2ccnc(NC(=O)c3ccccc3)c2)s1	53	79	93.3	6	21	30	100	0	0	0	–	–	–	–	–	–	–	–	–
O=C(Nc1ccccc1)Nc1ccc(Oc2ccc3nccn3n2)cc1	0	0	0	28	95.8	0	0	21	10	14	–	–	–	–	–	–	–	–	–
Cl.Fc1ccccc1COc1ccc(Nc2ncnc3ccc(-c4nnc(C(F)(F)F)o4)cc23)cc1Cl [GW424170]	0	4	0	0	13	0	0	12	0	16	–	–	–	–	–	–	–	–	–
